HSF-1 act = increases HSF-1 driven luciferase reporter signal. NIH3T3-HGL HSF-1 luciferase reporter, MG132, 8 h; 100% = twice DMSO control signal. activation, % at 9 µM. 1.7% of 300,000 active. AID 504408;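 active = mean replicate activation of at least 50% with a set share of replicates each reaching 50%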;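 also: 0% = median of the neutral control wells and 100% = twice that signal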
NR0B1 inh = NR0B1 (DAX1) inhibition; HEK293 Gal4-DAX1 luciferase reporter, luminescence; 0.99% of 340,000 active; inhibition, % at 6.75 µM; AID 504766; P51843;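 active = inhibition above the mean over all tested compounds plus 3 SD, cut at about 4.2% in these data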;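 also: 0% = DAX1-transfected cells with DMSO and 100% = empty-vector control cells with DMSO; inhibition shows as a rise in luminescence from relieved DAX1 repression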
Target sequence (P51843 207-470 limits assumed): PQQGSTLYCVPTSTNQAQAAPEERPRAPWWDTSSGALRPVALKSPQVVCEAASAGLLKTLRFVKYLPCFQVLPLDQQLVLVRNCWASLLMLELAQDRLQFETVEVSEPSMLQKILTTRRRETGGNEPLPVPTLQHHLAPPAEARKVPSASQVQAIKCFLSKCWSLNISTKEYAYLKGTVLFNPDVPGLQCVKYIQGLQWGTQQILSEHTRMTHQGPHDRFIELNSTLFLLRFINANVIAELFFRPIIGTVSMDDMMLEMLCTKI
FXN GAA850 act = activators of GAA850 frataxin (FXN) promoter; activation, % at 6 µM; AID 540364; 0.56% of 360,000 active; HEK293 lucGAA850 FXN promoter luciferase reporter, 24 h; percent of 10 µM SAHA response;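 active = activation above the average of all compounds screened plus 3 SD, cutoff fixed separately per campaign, cut at about 7.5% in these data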;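 also: 0% = DMSO wells and 100% = 10 µM SAHA wells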
AHR activator = activators of human aryl hydrocarbon receptor. 2.5% of 320,000 active. AHR-responsive luciferase reporter cells, luminescence. P35869. AID 2796. activation, % at 5 µM; in the data active = activation above about 47%;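 also: 0% = vehicle wells and 100% = reference agonist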
HSP90 refold inh = HSP90 refolding inhibition in rabbit reticulocyte lysate; luciferase refolding luminescence, 3 h; inhibition, % at 5.6 µM; 0.91% of 290,000 active;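 active = inhibition above the screen-wide mean plus 3 SD, computed separately per campaign, cut at about 16% in these data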;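 also: 0% = DMSO wells and 100% = 60 µM geldanamycin wells; inhibitors lower the luminescence because luciferase stays unfolded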
HSF1 inh = HSF1 inhibition. AID 2098. 0.77% of 300,000 active. activity change, negative = inhibition, % at 7.5 µM (by protocol). NIH3T3-HGL HSE-luciferase, MG132-induced, luminescence 8 h; hits give low values;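 active = more than half of replicate wells show activity change below -50%, luminescence cut by over half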;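 also: luciferase reports HSF-1 transcriptional activity via heat shock element; 0% = median of DMSO wells and -100% = zero luminescence signal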
HSP90 confirm = confirmation of HSP90 inhibitors. shares compounds with HSP90 refold inh. rabbit reticulocyte lysate, luciferase refolding luminescence, 3 h. 64% of 2,300 active. AID 1846. inhibition, % at 5.9 µM; in the data active = inhibition above about 18%;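 also: 0% = vehicle wells and 100% = reference inhibitor wells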
luciferase ctr = counter-screen for HSP90 inhibitors: inhibitors of firefly luciferase; inhibition, % at 5.9 µM; 48% of 2,300 active; AID 1847; purified native firefly luciferase, luminescence; shares compounds with HSP90 refold inh;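 active = inhibition above the mean inhibition of all tested sample wells plus 3 SD, cut at about 10% in these data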;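 also: 0% = DMSO with luciferase and 100% = wells lacking luciferase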
The depositor's hits bear a star. The list is not random: actives were taken first. Their share in the collection is about 5.9%.

`COCCNC(=S)N(CCO)Cc1cc2cc3c(cc2[nH]c1=O)OCCO3` gave HSF-1 act 1.5, NR0B1 inh -1.2, FXN GAA850 act -3.3, AHR activator 15.0, HSP90 refold inh 5.1 and HSF1 inh 0.6.
`CCCCNC(=O)[C@]1(C)CCC[C@@]2(C)C3CC[C@@]4(C)C[C@]3(CCC21)CC4=O` (stereo not given in full) gave NR0B1 inh 2.0, FXN GAA850 act -1.1 and AHR activator -2.6.
For O=C(O)c1cccc(-c2nnn(Cc3ccccc3Cl)n2)c1 the results were HSF-1 act -19.4, NR0B1 inh -4.1, FXN GAA850 act 1.8, AHR activator -4.2, HSP90 refold inh 59.3*, HSF1 inh -20.9, HSP90 confirm 76.7* and luciferase ctr 81.1*.
For CCN1CCN(C(c2ccccn2)c2c(NC(=O)c3ccccc3)sc(C)c2C)CC1 (stereo not given) the results were HSF-1 act -5.2, NR0B1 inh -0.7, FXN GAA850 act -3.3, AHR activator 5.2, HSP90 refold inh 33.2*, HSF1 inh 3.7, HSP90 confirm -3.2 and luciferase ctr -10.3.
`Cc1ccccc1Cn1ccc(-c2ccc3c(c2)OCO3)n1` gave HSF-1 act 40.4, NR0B1 inh 1.0, FXN GAA850 act 0.9, AHR activator 16.7, HSP90 refold inh -2.4 and HSF1 inh 22.8.
For CCOc1ccc(S(=O)(=O)N2CCCCC2)cc1NC(=O)CN1C(=O)NC(C)(c2ccccc2)C1=O (stereo not given) the results were HSF-1 act -20.1, NR0B1 inh 0.5, FXN GAA850 act 2.3, AHR activator 3.4 and HSF1 inh 3.3.
`CCCc1nn(C)c(C(=O)Nc2cccc(Cl)c2)c1Cl` gave NR0B1 inh 1.5, FXN GAA850 act -7.4, AHR activator 88.8*, HSP90 refold inh 25.6*, HSP90 confirm 35.2* and luciferase ctr 36.0*.
`CCCc1cc(=O)oc2c3c(cc(OCC(=O)N[C@@H](CSC)C(=O)O)c12)OC(C)(C)CC3` gave HSF-1 act -28.0, NR0B1 inh 0.7, FXN GAA850 act -1.0, HSP90 refold inh 0.1 and HSF1 inh -9.8.
COc1cccc(/C=N/NC(=O)c2[nH]c(C)c(C(=O)N/N=C/c3cccc(OC)c3O)c2C)c1O was read as HSF-1 act -30.0, NR0B1 inh -2.4, FXN GAA850 act -5.5, AHR activator 2.8, HSP90 refold inh 32.0*, HSF1 inh -20.0, HSP90 confirm -10.5 and luciferase ctr -19.5.
CC1CCC(NC(=O)c2ccc(NC(=O)CC3SC(N4CCCC4)=NC3=O)cc2)CC1 (stereo not given) was read as HSF-1 act 2.0, NR0B1 inh 1.6, FXN GAA850 act 4.7, AHR activator 5.3 and HSF1 inh 2.9.
Cc1cc(C)c2nc(SCC#N)cc(C)c2c1 was read as HSF-1 act 6.5, NR0B1 inh 1.9, FXN GAA850 act -1.5, AHR activator 2.9, HSP90 refold inh -0.4 and HSF1 inh -1.5.
`COc1cccc(/C=N/NC(=S)Nc2cccc(C(=O)O)c2)c1O` gave HSF-1 act -29.1, NR0B1 inh -4.6, FXN GAA850 act 1.4, AHR activator -0.4, HSP90 refold inh 25.3*, HSF1 inh -16.6, HSP90 confirm 50.3* and luciferase ctr 27.2*.
Cc1cc(C(=O)O)ccc1N/C=C1\CCCC(C)C1=O (stereo not given) was read as HSF-1 act -24.7, NR0B1 inh -1.0, FXN GAA850 act 3.4, AHR activator 1.3, HSP90 refold inh 34.0*, HSF1 inh -21.4, HSP90 confirm 70.3* and luciferase ctr 31.7*.
Screening O=C(CC1C(=O)NCCN1Cc1ccccc1C(F)(F)F)NC1CCCCC1 (stereo not given) returned HSF-1 act 17.9, NR0B1 inh -0.8, FXN GAA850 act 2.2, AHR activator 0.4, HSP90 refold inh -0.3 and HSF1 inh 1.6.
`CC(=O)Oc1ccccc1/C=C/c1nc2ccccc2c(=O)o1` gave HSF-1 act 11.5, NR0B1 inh -2.7, FXN GAA850 act -1.8, AHR activator 3.7, HSP90 refold inh 31.8*, HSF1 inh -4.6, HSP90 confirm 44.6* and luciferase ctr -7.7.
For Cn1c2ccccc2c(=O)c2cc(C#CC3(O)CCCCC3)ccc21 the results were HSF-1 act -86.7, NR0B1 inh -1.6, FXN GAA850 act -4.8, AHR activator -15.0, HSP90 refold inh 72.4*, HSF1 inh -84.7*, HSP90 confirm 76.3* and luciferase ctr 71.4*.
For COc1ccc(F)c(CN2CCCC(CNS(=O)(=O)c3cccc4cccnc34)C2)c1 (stereo not given) the results were HSF-1 act 1.9, NR0B1 inh 0.0, FXN GAA850 act 0.1, AHR activator 2.0, HSP90 refold inh -5.9 and HSF1 inh -1.4.
For O=C(NCCOc1ccccc1)C1=CC=CN2CCS(=O)(=O)N=C12 the results were NR0B1 inh 1.0, FXN GAA850 act 1.5 and AHR activator 0.9.
Screening Cc1ccc(C(=O)OCC(=O)NCc2ccc(Cl)cc2Cl)o1 returned NR0B1 inh 0.9, FXN GAA850 act 0.0 and AHR activator -0.9.
For Cn1c(-c2ccccc2)cc(=NNS(C)(=O)=O)c2cc(S(=O)(=O)O)ccc21 the results were NR0B1 inh 1.4 and FXN GAA850 act 0.3.
Screening Clc1ccc(CSc2nc3ccncc3[nH]2)cc1 returned HSF-1 act 55.9*, NR0B1 inh -2.8, FXN GAA850 act 2.4, AHR activator 6.8, HSP90 refold inh 26.8*, HSF1 inh 22.9, HSP90 confirm 64.0* and luciferase ctr 44.9*.
For CCn1c(C)nc2cc(-c3nc4n(n3)Cc3ccccc3-4)ccc21 the results were HSF-1 act -93.2, NR0B1 inh -6.6, FXN GAA850 act -15.5, AHR activator -7.3, HSP90 refold inh 87.6*, HSF1 inh -93.2*, HSP90 confirm 96.8* and luciferase ctr 92.2*.
`Cc1c(C(=O)O)cccc1-c1ccc(/C=C2/NC(=O)N(c3ccccc3)C2=O)o1` gave HSF-1 act -4.6, NR0B1 inh -0.2, FXN GAA850 act 2.4, AHR activator 0.5, HSP90 refold inh 33.2*, HSF1 inh 3.6, HSP90 confirm 28.1* and luciferase ctr -19.7.
O=C(CSc1nc(=O)n(CCCN2CCOCC2)c2c1CCC2)Nc1ccccc1F was read as HSF-1 act -1.7, NR0B1 inh 0.0, FXN GAA850 act 0.3, AHR activator -2.0 and HSF1 inh 1.3.
`CC1CCN(S(=O)(=O)c2ccc3c(c2)N(CC(=O)NCc2cccnc2)C(=O)CS3)CC1` gave HSF-1 act 5.1, NR0B1 inh -0.7, FXN GAA850 act 0.2, AHR activator -4.6, HSP90 refold inh 4.4 and HSF1 inh 3.3.
For CC(C)(C)NC(=O)CN(c1cccc([N+](=O)[O-])c1)S(=O)(=O)c1ccccc1 the results were HSF-1 act -3.8, FXN GAA850 act 0.0, AHR activator 1.7, HSP90 refold inh 23.3*, HSF1 inh -3.5, HSP90 confirm -9.7 and luciferase ctr -10.3.

From PubChem BioAssay
